PubChem BioAssay (Tox21)
Inconclusive results are not listed. Active and inactive are the calls of the source. Unless noted, calls follow the shape of the dose curve; as a rule, active = well fitted curve in the direction sought with a large enough effect in the repeat runs; inconclusive = weak or mixed curves; inactive = no such curve, though single readings can be large; an effect the other way counts as inactive or inconclusive.

Legend:
[1] = molecular target: Nuclear receptor subfamily 1 group I member 3 (Homo sapiens) (UniProt Q14994); test: qHTS assay to identify small molecule antagonists of the constitutive androstane receptor (CAR) signaling pathway (AID 1224838);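 also: HepG2 cells stably expressing hCAR with CYP2B6 luciferase reporter stimulated by CITCO; nearly all actives have a fitted effect of over 40% in size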
Sequence of Nuclear receptor subfamily 1 group I member 3 (Homo sapiens) (Q14994 whole entry, looked up): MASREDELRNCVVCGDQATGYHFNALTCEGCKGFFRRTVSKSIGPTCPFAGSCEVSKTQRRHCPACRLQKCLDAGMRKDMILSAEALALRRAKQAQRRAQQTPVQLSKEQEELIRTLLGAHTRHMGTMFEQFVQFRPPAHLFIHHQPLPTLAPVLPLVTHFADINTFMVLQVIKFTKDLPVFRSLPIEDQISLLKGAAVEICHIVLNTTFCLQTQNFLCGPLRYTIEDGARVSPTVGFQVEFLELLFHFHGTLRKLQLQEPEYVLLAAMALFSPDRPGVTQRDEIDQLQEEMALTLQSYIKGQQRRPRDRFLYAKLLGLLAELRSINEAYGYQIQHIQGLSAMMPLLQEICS
In short: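 Reporter luminescence was quantified after 24 h exposure of hCAR/CYP2B6-2.2kb double-stable HepG2 cells to compounds at 15 concentrations in the presence of 50 nM CITCO final.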

[2] = qHTS assay to identify small molecule antagonists of the estrogen related receptor (ERR) signaling pathway from Tox21 library - cell viability counter screen (AID 1224834); also: nearly all actives have a fitted effect of over 30% in size
In short: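 CellTiter-Fluor fluorescence measured; ERR cells; 17.5 h compound incubation at 37 C; 30 min reagent step.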

[3] = qHTS assay to identify small molecule antagonists of the estrogen related receptor signaling pathway with the pleiotropic PPARgamma coactivator (PGC) from Tox21 10K library - cell viability counter screen (AID 1224840; active = well fitted cell-killing curve with a large enough effect in the repeat runs, not every such curve was filed as active; also: nearly all actives have a fitted effect of over 40% in size)
In short: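 Here the PGC/ERR cells serve as a cytotoxicity control: they are exposed to compounds for 17.5 hours at 37 C, and live-cell signal is quantified using CellTiter-Fluor fluorescence.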

[4] = qHTS assay to identify small molecule antagonists of the estrogen related receptor signaling pathway with the pleiotropic PPARgamma coactivator (PGC) from Tox21 10K library (AID 1224841; call rule not given here; also: series mostly up to about 92 µM; actives are mostly falling curves and most rising ones were filed inactive; nearly all actives have a fitted effect of over 50% in size)
In short: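 Each well held 2,000 PGC/ERR cells, pre-incubated six hours (37 C, 5% CO2). Test substances in DMSO were added by pin tool and left for 18 h at 37 C before luciferase detection by One-Glo.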

[5] = qHTS assay to identify small molecule antagonists of the estrogen related receptor (ERR) signaling pathway from Tox21 library (AID 1224848); also: nearly all actives have a fitted effect of over 50% in size
In short: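 Reading was by luminescence 30 min after ONE-Glo addition. Before that, ERR cells at 2,000 per well had rested 6 h at 37 C/5% CO2 and then received pin-tooled compounds in DMSO for 18 h at 37 C.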

[6] = molecular target: Luciferin 4-monooxygenase (Photinus pyralis) (UniProt P08659); test: qHTS assay to identify small molecule inhibitors of firefly luciferase (AID 1224835); also: series mostly up to about 120 µM; nearly all actives have a fitted effect of over 25% in size
Sequence of Luciferin 4-monooxygenase (Photinus pyralis) (P08659 whole entry, looked up): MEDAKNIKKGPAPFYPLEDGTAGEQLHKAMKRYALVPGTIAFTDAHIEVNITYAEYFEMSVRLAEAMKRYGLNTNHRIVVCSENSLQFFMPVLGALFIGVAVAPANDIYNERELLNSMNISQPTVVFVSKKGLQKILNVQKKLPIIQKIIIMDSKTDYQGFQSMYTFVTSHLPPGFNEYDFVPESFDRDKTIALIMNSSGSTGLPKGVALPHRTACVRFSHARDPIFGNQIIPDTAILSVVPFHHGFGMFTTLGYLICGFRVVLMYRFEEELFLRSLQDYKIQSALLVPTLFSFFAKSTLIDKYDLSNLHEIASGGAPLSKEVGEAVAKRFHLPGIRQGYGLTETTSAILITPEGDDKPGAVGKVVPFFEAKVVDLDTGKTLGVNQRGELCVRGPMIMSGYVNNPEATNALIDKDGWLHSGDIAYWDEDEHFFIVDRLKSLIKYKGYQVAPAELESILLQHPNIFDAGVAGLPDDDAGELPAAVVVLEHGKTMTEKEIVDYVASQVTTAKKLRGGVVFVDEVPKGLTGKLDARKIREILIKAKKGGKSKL
In short: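 Inhibition of purified Photinus luciferase is measured by luminescence. Substrate levels (D-luciferin, ATP) sit at their KM values. Each compound is tested in a concentration series.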

[7] = qHTS RealTime-Glo MT Cell Viability Assay in HEK293 cells - 0 hour (AID 1224880); also: top concentration of the series differs between compounds; nearly all actives have a fitted effect of over 45% in size
In short: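 Tox21 screen in HEK293 using RealTime-Glo MT chemistry, with cells and reagent co-dispensed. Luminescence proportional to viable cell number was captured at intervals during 40 h compound exposure at 37 C.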

[8] = qHTS assay to identify small molecule HDAC inhibitors (AID 1259364);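 also: wild-type HCT-116 cells with endogenous class I/II HDAC activity; top concentration of the series differs between compounds; nearly all actives have a fitted effect of over 45% in size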
In short: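 Relative class I and II HDAC activity is taken from the luminogenic signal in HCT-116 cells, with compound exposure 2 hr and reagent development 30 min at room temperature.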

[9] = qHTS assay to identify small molecule antagonists of the progesterone receptor (PR) signaling pathway - cell viability counter screen (AID 1346798);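 also: HEK293T PR-UAS-bla cells stimulated with the agonist R5020; series mostly up to about 92 µM; nearly all actives have a fitted effect of over 50% in size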
In short: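 Same-well multiplex: after 16 hr at 37C with compound and R5020 stimulation, HEK293T cells carrying a UAS-bla reporter received LiveBLAzer substrate (2 hr RT), then CellTiter-Glo (30 min RT) for luminescent viability.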

[10] = qHTS assay to identify small molecule antagonists of the estrogen receptor alpha (ER-alpha) signaling pathway using the BG1 cell line in the presence of 0.1 nM 17-beta-estradiol - cell viability counter screen (AID 1259241); also: nearly all actives have a fitted effect of over 40% in size
In short: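 The cell line endogenously expresses full-length ER-alpha and carries four EREs driving luciferase. Cells are cultured 5 days hormone-free, treated 22 hr with compounds and 0.1 nM estradiol, then viability is read by fluorescence.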

[11] = qHTS assay to identify small molecule antagonists of the androgen receptor (AR) signaling pathway using the MDA cell line in the presence of 0.5 nM R1881 - cell viability counter screen (AID 1259242); also: nearly all actives have a fitted effect of over 45% in size
In short: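 R1881 at 0.5 nM final stimulated MDA-kb2 cells during 16 hr compound treatment at 37C. Cytotoxicity read: CellTiter-Fluor fluorescence after 30 min.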

[12] = molecular target: Nuclear receptor subfamily 1 group I member 2 (Homo sapiens) (UniProt O75469); test: Human pregnane X receptor (PXR) small molecule agonists, qHTS assay (AID 1346982); also: nearly all actives have a fitted effect of over 35% in size
Sequence of Nuclear receptor subfamily 1 group I member 2 (Homo sapiens) (O75469 whole entry, looked up): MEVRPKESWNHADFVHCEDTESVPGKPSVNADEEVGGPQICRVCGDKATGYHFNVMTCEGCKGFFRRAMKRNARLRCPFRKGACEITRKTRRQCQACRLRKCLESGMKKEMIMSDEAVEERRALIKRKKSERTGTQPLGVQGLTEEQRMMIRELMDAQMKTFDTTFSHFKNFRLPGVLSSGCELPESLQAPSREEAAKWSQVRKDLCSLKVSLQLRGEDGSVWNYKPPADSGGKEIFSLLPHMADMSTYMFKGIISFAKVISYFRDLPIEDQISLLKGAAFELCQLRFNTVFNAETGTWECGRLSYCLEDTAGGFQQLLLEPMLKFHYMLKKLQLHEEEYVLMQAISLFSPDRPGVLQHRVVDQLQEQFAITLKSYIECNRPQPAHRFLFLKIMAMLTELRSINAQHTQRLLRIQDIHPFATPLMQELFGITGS
In short: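 We seeded PXR-Luc HepG2 cells in assay medium containing 5% charcoal-stripped FBS, added compounds 5 hr later, incubated 24 hr, and read luminescence with ONE-Glo reagent.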

[13] = molecular target: Estrogen receptor beta (Homo sapiens) (UniProt Q92731); test: qHTS assay to identify small molecule agonists of the estrogen receptor beta (ER-beta) signaling pathway (AID 1259377; active = well fitted activation curve with a large enough effect in the signal ratio in the repeat runs, not every such curve was filed as active; the % refers to the signal ratio)
Sequence of Estrogen receptor beta (Homo sapiens) (Q92731 whole entry, looked up): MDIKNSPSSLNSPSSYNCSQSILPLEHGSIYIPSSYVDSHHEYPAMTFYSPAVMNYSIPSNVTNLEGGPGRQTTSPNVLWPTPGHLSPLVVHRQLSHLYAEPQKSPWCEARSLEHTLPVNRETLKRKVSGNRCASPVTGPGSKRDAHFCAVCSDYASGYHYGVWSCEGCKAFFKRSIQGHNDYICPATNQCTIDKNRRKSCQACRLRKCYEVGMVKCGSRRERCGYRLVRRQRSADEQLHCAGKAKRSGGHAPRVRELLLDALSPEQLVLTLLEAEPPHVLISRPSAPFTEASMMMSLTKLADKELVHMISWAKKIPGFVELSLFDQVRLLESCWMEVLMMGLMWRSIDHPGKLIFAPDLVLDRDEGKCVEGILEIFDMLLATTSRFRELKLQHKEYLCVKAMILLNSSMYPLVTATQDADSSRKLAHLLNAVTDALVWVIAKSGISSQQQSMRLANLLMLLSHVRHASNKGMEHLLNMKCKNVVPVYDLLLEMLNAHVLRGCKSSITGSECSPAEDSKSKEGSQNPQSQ
In short: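 A UAS-controlled beta-lactamase reporter in ER-beta-UAS-bla HEK293T cells reports receptor activation. Compounds act for 16 hr at 37C in 2% charcoal-stripped serum, and a FRET substrate is read by fluorescence after 2 hours.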

[14] = qHTS assay to identify small molecule agonists of the hypoxia (HIF-1) signaling pathway (AID 1224846; active = well fitted activation curve with a large enough effect in the signal ratio in the repeat runs, not every such curve was filed as active; the % refers to the signal ratio)
In short: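 Hypoxia-pathway activation was scored as increased beta-lactamase from an HRE-controlled reporter in ME-180 cells; plated at 2,000 cells per well with 0.5% dialyzed FBS, they were exposed 17 hrs to compounds and then given CCF4-AM.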

[15] = molecular target: Thyrotropin receptor (Homo sapiens) (UniProt P16473); test: qHTS assay to identify small molecule antagonists of the thyroid stimulating hormone receptor (TSHR) signaling pathway (AID 1259385; calls by dose curve; also: nearly all actives have a fitted effect of over 20% in size)
Sequence of Thyrotropin receptor (Homo sapiens) (P16473 whole entry, looked up): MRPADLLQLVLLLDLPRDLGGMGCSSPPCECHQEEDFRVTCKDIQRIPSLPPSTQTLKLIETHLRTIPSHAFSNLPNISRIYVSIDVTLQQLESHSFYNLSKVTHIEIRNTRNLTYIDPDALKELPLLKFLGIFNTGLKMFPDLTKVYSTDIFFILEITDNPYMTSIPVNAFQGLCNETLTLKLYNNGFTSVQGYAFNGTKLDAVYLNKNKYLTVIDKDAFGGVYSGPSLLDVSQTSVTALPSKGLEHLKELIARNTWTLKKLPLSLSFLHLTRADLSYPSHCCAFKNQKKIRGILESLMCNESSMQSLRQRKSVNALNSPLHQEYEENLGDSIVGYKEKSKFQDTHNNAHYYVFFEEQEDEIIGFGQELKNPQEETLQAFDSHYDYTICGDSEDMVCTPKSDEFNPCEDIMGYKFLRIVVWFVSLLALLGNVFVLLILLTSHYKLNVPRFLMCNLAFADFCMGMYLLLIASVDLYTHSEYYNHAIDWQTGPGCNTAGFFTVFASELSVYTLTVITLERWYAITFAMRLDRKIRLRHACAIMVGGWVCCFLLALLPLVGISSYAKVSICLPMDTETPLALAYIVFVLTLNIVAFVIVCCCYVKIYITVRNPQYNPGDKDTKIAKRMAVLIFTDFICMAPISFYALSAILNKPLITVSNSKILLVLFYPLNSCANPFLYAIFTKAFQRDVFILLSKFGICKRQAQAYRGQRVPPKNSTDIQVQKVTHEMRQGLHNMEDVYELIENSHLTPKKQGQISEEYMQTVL
In short: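 Antagonist mode: compound-treated TSHR-expressing HEK293 cells were stimulated with 1.5 ng/mL TSH (final) in presence of Ro20-1724 for 30 min at RT. HTRF cAMP detection after 1 h; each compound tested at 15 concentrations, triplicate.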

[16] = qHTS assay to identify small molecule agonists of the sonic hedgehog signaling (Shh) pathway (AID 1259368; calls by dose curve;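 also: NIH/3T3-derived 3T3Gli1-Luc cells carrying a stable Gli1-driven firefly luciferase reporter; series mostly up to about 92 µM; nearly all actives have a fitted effect of over 15% in size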)
In short: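 Mouse fibroblast (NIH/3T3) reporter cells with stably integrated Gli1-Luc were treated 24 hr with compound; firefly luciferase luminescence served as the read-out.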

[17] = molecular target: Thyrotropin-releasing hormone receptor (Homo sapiens) (UniProt P34981); test: qHTS assay to identify small molecule antagonists of the thyrotropin-releasing hormone receptor (TRHR) signaling pathway (AID 1346877; active = well fitted inhibition curve with a large enough effect in the repeat runs, not every such curve was filed as active; also: series mostly up to about 51 µM)
Sequence of Thyrotropin-releasing hormone receptor (Homo sapiens) (P34981 whole entry, looked up): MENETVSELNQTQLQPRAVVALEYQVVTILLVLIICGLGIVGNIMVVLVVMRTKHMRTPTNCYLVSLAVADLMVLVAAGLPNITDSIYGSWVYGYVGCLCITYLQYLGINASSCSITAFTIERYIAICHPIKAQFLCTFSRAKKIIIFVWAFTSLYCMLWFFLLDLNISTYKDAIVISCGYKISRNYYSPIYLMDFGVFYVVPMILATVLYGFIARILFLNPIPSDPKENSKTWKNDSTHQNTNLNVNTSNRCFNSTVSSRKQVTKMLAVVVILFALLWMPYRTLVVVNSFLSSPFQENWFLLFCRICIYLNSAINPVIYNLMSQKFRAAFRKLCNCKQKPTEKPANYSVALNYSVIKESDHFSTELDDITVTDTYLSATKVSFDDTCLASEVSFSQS
In short: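 Screening used HEK293 cells engineered with TRHR, with a brief 5 min room-temperature compound exposure preceding addition of TRH to 1 nM. The read-out was kinetic calcium-dye fluorescence, concentration-response from 15 doses in triplicate.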

[18] = molecular target: Thyrotropin-releasing hormone receptor (Homo sapiens) (UniProt P34981); test: qHTS assay to identify small molecule agonists of the thyrotropin-releasing hormone receptor (TRHR) signaling pathway (AID 1346891; calls by dose curve;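 also: HEK293 cells expressing TRHR with calcium dye readout; series mostly up to about 58 µM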)
In short: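 Agonist-mode calcium mobilisation screen: TRHR-transfected HEK293 cells cultured overnight (18 h), dye-loaded for 2 h at 37 °C, exposed to compounds, and monitored by fluorescence for 3 min.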

[19] = molecular target: Estrogen receptor (Homo sapiens) (UniProt P03372); test: qHTS assay to identify small molecule antagonists of the estrogen receptor alpha (ER-alpha) signaling pathway using the BG1 cell line in the presence of 0.1 nM 17-beta-estradiol (AID 1259244); also: nearly all actives have a fitted effect of over 50% in size
Sequence of Estrogen receptor (Homo sapiens) (P03372 whole entry, looked up): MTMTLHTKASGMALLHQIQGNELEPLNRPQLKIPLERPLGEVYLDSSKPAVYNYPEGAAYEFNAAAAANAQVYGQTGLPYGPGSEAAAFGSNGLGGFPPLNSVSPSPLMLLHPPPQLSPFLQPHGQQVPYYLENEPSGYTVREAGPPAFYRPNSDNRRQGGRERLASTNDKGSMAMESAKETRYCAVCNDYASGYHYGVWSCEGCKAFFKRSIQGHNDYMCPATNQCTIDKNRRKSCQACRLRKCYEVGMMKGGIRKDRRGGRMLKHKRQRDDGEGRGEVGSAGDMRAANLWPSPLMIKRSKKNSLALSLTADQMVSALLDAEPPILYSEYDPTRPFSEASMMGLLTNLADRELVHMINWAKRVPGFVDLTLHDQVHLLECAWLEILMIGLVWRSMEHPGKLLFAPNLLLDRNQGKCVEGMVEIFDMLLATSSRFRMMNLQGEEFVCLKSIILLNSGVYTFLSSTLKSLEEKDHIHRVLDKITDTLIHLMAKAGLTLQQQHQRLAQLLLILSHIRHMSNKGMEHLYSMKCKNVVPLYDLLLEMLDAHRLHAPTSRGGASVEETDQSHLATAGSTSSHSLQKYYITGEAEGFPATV
In short: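 VM7Luc4E2; 4xERE-luciferase; 0.1 nM E2 final; 22 h co-incubation, 37C; ONE-Glo luminescence after 30 min at room temperature.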

[20] = molecular target: Estrogen receptor (Homo sapiens) (UniProt P03372); test: qHTS assay to identify small molecule agonists of the estrogen receptor alpha (ER-alpha) signaling pathway in the presence of an antagonist (AID 1259383; calls by dose curve; also: top concentration of the series differs between compounds; nearly all actives have a fitted effect of over 15% in size)
In short: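 Using VM7Luc4E2 cells seeded 24hr before treatment, antagonist ICI-182,780 (10.0nM final) was added, followed by compounds at 15 concentrations. Plates incubated 22hr; ONE-Glo luminescence quantified reporter activity.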

Measured: Potency

CC1(C)[C@H](C(=O)OCc2cccc(Oc3ccccc3)c2)[C@@H]1C=C(Cl)Cl
inactive: [1]

CCC1C(=O)OCC1Cc1cncn1C (stereo not given)
inactive: [2] | [3] | [4] | [5]

Cc1ccc2ccccc2c1C
inactive: [6] | [7] | [8] | [9]

O=C(O)/C=C\C(=O)O
inactive: [2] | [3] | [4] | [5] | [10] | [11] | [12]

Cc1ccc([N+](=O)[O-])cc1N
inactive: [13]

N#CCCNCCC#N
inactive: [14] | [15]

C[N+]1(C)[C@@H]2CC(OC(=O)[C@H](CO)c3ccccc3)C[C@H]1[C@@H]1O[C@@H]12 (stereo not given in full)
inactive: [2] | [3]

O=[N+]([O-])c1ccccc1Cl
inactive: [6] | [7] | [16] | [9] | [17] | [18]

O=C(O)/C=C/C(=O)O
inactive: [2] | [3] | [4] | [5] | [10] | [11] | [12]

Cc1ccc(O)cc1C
inactive: [6] | [7] | [9]

CCC1(c2cnc[nH]2)Cc2ccccc2C1
inactive: [10] | [11] | [19] | [20]

O=S(=O)(O)c1cc(O)ccc1O
inactive: [10] | [11]

CN(C)CCCCCCN(C)C
inactive: [10] | [11]

c1ccccc1
inactive: [10] | [11] | [19] | [20] | [12]

CC(C)(C)c1ccc(O)cc1
inactive: [7] | [9]

Oc1c(Cl)cc(Cl)cc1Cl
inactive: [7] | [8] | [9]
